Compound activity: PubChem BioAssay, The Scripps Research Institute Molecular Screening Center
GPR151 ag = activates the human receptor GPR151; AID 1508602; Q8TDV0; actives 1% (n = 650,000); PathHunter beta-arrestin GPR151 cells, luminescence; activation, % at 11.2 µM; in the data active means activation above about 4.9%;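 further: 0% = median of compound wells and 100% = cells with positive control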
Target sequence (Q8TDV0 whole entry, looked up): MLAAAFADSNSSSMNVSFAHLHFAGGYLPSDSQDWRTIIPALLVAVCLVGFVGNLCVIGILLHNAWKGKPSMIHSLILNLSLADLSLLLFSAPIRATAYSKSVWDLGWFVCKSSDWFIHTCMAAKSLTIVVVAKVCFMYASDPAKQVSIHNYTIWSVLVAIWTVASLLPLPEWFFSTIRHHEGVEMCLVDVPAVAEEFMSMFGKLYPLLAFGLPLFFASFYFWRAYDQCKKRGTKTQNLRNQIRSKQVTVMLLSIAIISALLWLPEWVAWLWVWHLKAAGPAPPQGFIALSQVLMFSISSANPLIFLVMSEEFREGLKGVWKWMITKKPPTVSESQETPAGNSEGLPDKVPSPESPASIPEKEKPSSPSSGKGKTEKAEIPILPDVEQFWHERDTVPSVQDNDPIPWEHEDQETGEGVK
TEAD-YAP inh = TEAD-YAP interaction inhibition. HEK-TIYL cells, TEAD-Gal4/YAP UAS-luciferase luminescence. actives 1.4% (n = 640,000). AID 1259422. inhibition, % at 9.12 µM; in the data active means inhibition above about 32%;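 further: 0% = median of test compound wells and 100% = reference inhibitor wells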
MITF inh = inhibitors of human MITF | inhibition, % at 2.6 µM | AlphaScreen MITF homodimerization, bead proximity signal | O75030 | actives 0.91% (n = 650,000); in the data active means inhibition above about 50%;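 further: 0% = vehicle wells with protein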
FBW7 activator = human FBW7 E3 ligase activation, primary screen | Q969H0 | AlphaScreen FBW7–phospho-cyclin E peptide binding, activator screen | normalized activity (activation), % at 26.1 µM | actives 0.13% (n = 650,000) | AID 1259310; in the data active means normalized activity above about 1.9%;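 further: purified mutant Fbw7 with reduced substrate affinity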
GPR151 confirm = human GPR151 activation, confirmation screen | shares compounds with GPR151 ag | GPR151 PathHunter beta-arrestin cells, luminescence, 90 min; % of EA-reagent control over plate median | activation, % at 11.2 µM | 6,700 tested, under 10 active;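 active means mean percent activation across replicates above the confirmation screen cutoff of 4.91%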
GPR119 ag = GPR119 activation, counter-screen for GPR151 activators. AID 1508611. shares compounds with GPR151 ag. GPR119 PathHunter beta-arrestin cells, luminescence, 90 min; 0 = compound-well median, 100 = enzyme-acceptor control. actives 0.3% (n = 6,700). activation, % at 11.2 µM;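 active means mean percent activation in the counterscreen above 29.09%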;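 further: counterscreen on off-target GPR119 to flag nonselective hits from the GPR151 activator screen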
Starred values were filed as active, the others as inactive; . = no result shown. The list is not random: actives were taken first. Their share in the collection is about 3.5%.

SMILES	GPR151 ag	TEAD-YAP inh	MITF inh	FBW7 activator	GPR151 confirm	GPR119 ag
Cc1sc2nc(C(C)C)n3c(SCC(N)=O)nnc3c2c1C	-1	-2	1	0	.	.
CCOC(=O)CSc1nc2ccccc2n1C(=O)OC	-1	-13	-8	0	.	.
CN(C)N1C(N)=C(C#N)C(c2cccc(Cl)c2Cl)C2=C1CCCC2=O (stereo not drawn)	5.1*	-18	-8	0	0	2
Brc1cccc(CNCc2cccnc2)c1	1	4	16	0	.	.
Cc1c(C(=O)N2CCCC(C)C2)sc2ncn(Cc3ccccc3F)c(=O)c12 (stereo not drawn)	-1	-1	-3	0	.	.
CC(C)c1ccc(N2C(=O)NC(=O)/C(=C/c3ccccc3O)C2=O)cc1	12*	10	14	0	0	-1
Cc1nc(NC(C)c2ccccc2)cc(-c2cncc(Br)c2)n1 (stereo not drawn)	2	-6	-7	0	.	.
CCCCNC(=O)CSc1nc2n[nH]c(C)c2c(=N)n1-c1ccccc1CC	5.9*	-22	-6	0	0	3
O=C(Cn1nnc(-c2ccc(Cl)cc2)n1)NC1CCCCCC1	0	10	13	0	.	.
Cc1nnc(SCC(=O)N2c3ccccc3Sc3ccccc32)n1N	7.4*	9	8	0	0	-3
COc1cc(CN2CCN(C(=O)c3ccco3)CC2)cc(OC)c1OC	1	9	33	0	.	.
C=CCN1C(=O)c2oc3ccccc3c(=O)c2C1c1cccc([N+](=O)[O-])c1 (stereo not drawn)	5.8*	-8	-19	0	0	-3
O=C1OC(/C=C/c2cccc(Cl)c2Cl)=NC/1=C\c1ccccc1C(F)(F)F	5.8*	2	-1	0	-1	-3
Cc1ccc(S(=O)(=O)Nc2ccccc2C(=O)Nc2nc(-c3cccc([N+](=O)[O-])c3)cs2)cc1	2	9	1	0	.	.
Cc1nc(N)n(N)c(=O)c1Cc1ccccc1	6.4*	-2	-9	0	1	-3
O=C(c1sccc1-n1cccc1)N1CCCC1	0	12	5	0	.	.
CC(C)=NNC(=O)CCC(=O)Nc1ccc(I)cc1C	0	8	8	0	.	.
COC(=O)C(C)Sc1nnc2[nH]c(=O)c(C)c(C)n12 (stereo not drawn)	-2	1	17	1	.	.
Cc1noc(/C=C/c2cccs2)c1S(=O)(=O)N1CCCC(C(=O)N2CCCC2)C1 (stereo not drawn)	0	-6	-2	0	.	.
COc1ccccc1OC(C)C(=O)NC1CCCCC1 (stereo not drawn)	6.4*	-4	-12	0	-1	-7
Cc1ccc(N(CC(=O)Nc2ccccc2C(C)C)S(C)(=O)=O)cc1	6.5*	2	10	0	1	5
CC(=O)c1ccc(S(=O)(=O)N2CCN(C(=S)NC3CC4CCC3C4)CC2)cc1 (stereo not drawn)	0	5	4	0	.	.
COc1ccc(C(=O)NC(=S)NCc2ccccc2)cc1	11*	-2	17	0	0	-2
Cc1sc2ncnc(Nc3ccncc3)c2c1C	5.3*	8	4	0	0	20
CCOc1ccc2nc(NCCCO)[nH]c2c1	0	-9	0	0	.	.
SMILES	GPR151 ag	TEAD-YAP inh	MITF inh	FBW7 activator	GPR151 confirm	GPR119 ag
CCOC(=O)c1cnc2c(OC)cccc2c1Nc1ccccc1OC	-1	7	-3	0	.	.
COc1cc(/C=C2/NC(=O)N(Cc3ccc(F)cc3)C2=O)cc(Cl)c1OC	5.2*	-13	-4	1	0	0
CCOC(=O)CN1C(=O)SC(Nc2ccccc2)C1=O (stereo not drawn)	7.8*	3	3	0	0	8
CC1CCCC(C)N1CC(O)COc1ccc(N)cc1 (stereo not drawn)	4.9*	7	-2	0	0	-5
CCN(CC)CCCN(C)C(=O)Cc1nc(-c2ccc(OC)cc2)no1	5.0*	-5	4	0	0	0
COc1ccc(N2C3=C(C(=O)CC(C)(C)C3)C(c3ccccc3)C3=C2c2ccccc2C3=O)cc1 (stereo not drawn)	5.6*	-6	-8	0	0	-5
COc1ccc(OC)c(N2C(=O)NC(=O)/C(=C/c3cccs3)C2=O)c1	1	-3	-2	0	.	.
CCOC(=O)c1sc(NC(=O)CSc2ncnc3sc(C)c(C)c23)c(C(=O)OCC)c1C	6.4*	9	10	0	1	8
COc1cccc(-c2nc(SCC(=O)O)c3c(=O)n(C)c(=O)n(C)c3n2)c1	12*	7	18	0	0	1
CC(=O)Oc1ccc(C(=O)N2CCN(Cc3ccccc3)CC2)cc1	2	6	-2	0	.	.
CCNc1nc(NCC)n2c(SCC(=O)Nc3cc(C)ccc3C)nnc2n1	-3	-3	-9	0	.	.
Cc1ccc([N+](=O)[O-])c(OCCN2CCNCC2)c1	0	3	47	0	.	.
COc1ccc(Cn2c(=O)c3cccnc3n(CC(=O)Nc3ccc(C)cc3)c2=O)cc1	-1	5	-5	0	.	.
CC(=O)c1ccc(NC(=O)c2oc(=O)c3ccccc3c2-c2ccc(C)cc2)cc1	-2	-7	11	0	.	.
CCC(Sc1nc2ccccc2c2nc(C)nn12)C(=O)NCc1ccco1 (stereo not drawn)	8.7*	2	11	0	0	11
Cc1ccc(NC(=O)c2ccc(F)cc2C)cc1	5.3*	-21	3	0	0	-3
Cc1nnc(C)c2c(C)n(C(C)c3ccccc3)c(C)c12 (stereo not drawn)	-1	-27	-5	0	.	.
CN(Cc1nc(-c2ccccc2)no1)S(=O)(=O)c1ccc(Cl)cc1	5.5*	5	3	0	-1	-8
O=C(CN1CCN(C(=O)c2ccccc2)CC1)Nc1ccc(Br)cn1	5.6*	-3	13	0	0	-2
O=C(COc1ccc(C(=O)NCCc2ccccc2)cc1)Nc1ccccc1F	28*	2	13	0	-1	-5
NC(=O)CCN(CCC(N)=O)S(=O)(=O)c1ccccc1	6.6*	-2	14	0	-1	-4
CCc1sc(C(=O)NCc2ccccc2OC)cc1C	5.5*	1	-4	0	0	14
Cc1ccc(/C=C/C(=O)O)cc1S(=O)(=O)N1CCOCC1	2	5	-5	0	.	.
CN(C)CCN(C)Cc1ccc(O)c([N+](=O)[O-])c1	1	-17	8	0	.	.
Cc1ccc(NC(=O)CSc2nnc(C)s2)c(C)c1	0	-11	-3	0	.	.
CNS(=O)(=O)c1cc(O)c2c(S(=O)(=O)O)cc(S(=O)(=O)NC)cc2c1	-1	-5	12	0	.	.
